# From the supplement of paper PMC3334620
# The full ranking holds about 33,000 sequences; the median of “E-score (-0.5 to 0.5)” is about -0.056, and the highest 2% start at about 0.38. This excerpt belongs to a sample that is enriched for the highest values.
# Biological target: Stb4 (UniProt P50104)
# Experiment: PBM E-score (8-mer binding enrichment) (E-score (-0.5 to 0.5)); higher = stronger / more preferred TF binding
# Conditions: protein concentration: 200 nM; construct: GST-DNA-binding domain
# Protocol: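 Universal 'all 10-mer' protein binding microarrays (Agilent AMADID 015681) probed with GST-tagged S. cerevisiae TFs (full-length or DBD) made by in vitro transcription/translation (PURExpress), about 100-200 nM. Bound TF was detected with fluorescent anti-GST. Each ungapped 8-mer (which stands for itself and its reverse complement) is scored by the PBM enrichment score (E-score), a modified Wilcoxon-Mann-Whitney statistic from -0.5 to +0.5, computed with the Universal PBM Analysis Suite. Scale: above 0.35 generally sequence-specific binding.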
# UniProt P50104, sequence (P50104 whole entry): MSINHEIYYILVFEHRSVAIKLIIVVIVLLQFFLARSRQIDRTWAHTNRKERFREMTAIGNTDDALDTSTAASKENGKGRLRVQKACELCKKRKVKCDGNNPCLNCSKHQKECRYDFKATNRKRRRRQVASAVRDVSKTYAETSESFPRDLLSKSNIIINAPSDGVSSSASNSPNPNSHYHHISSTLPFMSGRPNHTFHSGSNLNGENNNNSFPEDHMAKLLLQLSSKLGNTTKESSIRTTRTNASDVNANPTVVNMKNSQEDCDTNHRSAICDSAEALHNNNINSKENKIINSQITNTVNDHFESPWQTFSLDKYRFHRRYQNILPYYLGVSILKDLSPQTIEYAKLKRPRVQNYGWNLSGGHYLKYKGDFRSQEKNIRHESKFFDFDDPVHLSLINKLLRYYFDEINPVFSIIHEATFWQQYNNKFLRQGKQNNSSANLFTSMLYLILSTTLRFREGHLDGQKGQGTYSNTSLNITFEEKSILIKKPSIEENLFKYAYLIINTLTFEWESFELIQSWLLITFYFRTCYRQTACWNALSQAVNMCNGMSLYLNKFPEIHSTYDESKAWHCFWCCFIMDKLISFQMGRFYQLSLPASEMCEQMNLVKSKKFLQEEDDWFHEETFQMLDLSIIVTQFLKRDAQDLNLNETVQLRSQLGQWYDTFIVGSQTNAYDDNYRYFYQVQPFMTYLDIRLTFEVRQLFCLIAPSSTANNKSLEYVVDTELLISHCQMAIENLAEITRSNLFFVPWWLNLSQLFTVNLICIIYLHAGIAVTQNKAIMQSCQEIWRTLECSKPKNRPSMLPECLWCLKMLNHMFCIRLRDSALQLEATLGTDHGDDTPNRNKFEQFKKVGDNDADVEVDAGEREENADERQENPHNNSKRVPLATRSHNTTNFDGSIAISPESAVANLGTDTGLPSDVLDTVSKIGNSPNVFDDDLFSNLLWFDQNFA
row,Sequence,PBM E-score
1,CATCCGTC,0.308
2,TGGATACA,-0.147
3,ATTACCCG,0.416
4,ATCTATAC,0.0424
5,CACGAATA,-0.22
6,AGCTCGGC,0.412
7,GCGAAAGA,-0.166
8,ATCCGGCA,0.38
9,ACGCCATA,-0.131
10,ATCCGCAG,0.285
11,AATATCCG,0.452
12,CATTCGGA,0.383
13,AGGATAAC,-0.159
14,CTCCGTGC,0.217
15,CCTCCGAA,0.352
16,GACCTGTA,-0.0511
17,AATTCGGA,0.447
18,CCATCGCA,-0.229
19,TGCCACCA,-0.374
20,TCGGTAAA,0.433
21,CCACTCCA,-0.146
22,GCCCGGAC,0.229
23,TCTGCAAA,-0.122
24,ATCGGGTC,0.325
25,TATGCCGA,0.411

row,Sequence,PBM E-score
1,CTCGAATC,-0.207
2,CCGAGATC,0.435
3,CAAAATTC,0.165
4,ACGACCCG,0.251
5,GGGTTTAA,0.0372
6,GGTCCCTA,-0.115
7,CGAGAAGA,0.0362
8,CGTCGGAG,0.275
9,GTGCCAAA,-0.0603
10,TCACGAAA,-0.0978
11,CTCGGCGC,0.383
12,ATTCCCGG,0.372
13,CTCTTAAC,-0.0542
14,CACGAAAA,-0.0798
15,ATTACCCA,-0.0268
16,TCTGGACA,-0.0785
17,AGGTCCGA,0.304
18,CCAGCGCC,-0.0109
19,GGATCACA,0.228
20,ATCCGAAG,0.48
21,ATCTTCCC,0.226
22,AACATCCT,-0.0622
23,AGCTCACA,-0.192
24,CCGAGACA,0.372
25,CGAGACGC,0.14

row,Sequence,PBM E-score
1,CGTGCCAG,-0.186
2,AAATTCGC,0.0337
3,TATCCGCA,0.408
4,CAGGGCAC,-0.15
5,CCCGAAAA,0.428
6,CGATCATC,0.0839
7,TACGAACA,-0.191
8,AGATCCCT,-0.226
9,CGTCCGGC,0.253
10,AAAAACCT,0.0896
11,ATAACCGG,0.281
12,GGTCCGGA,0.34
13,CGCGGATC,0.263
14,CGGAACAG,0.427
15,CCGGGAAA,0.33
16,ACTCCGAC,0.32
17,AGTGACAT,-0.243
18,ATGAAAAT,0.0835
19,TCCGCCAA,0.233
20,CCGACGCG,0.397
21,CTGAGATC,-0.0537
22,GGGTCGGA,0.392
23,GGGAATAA,0.233
24,AAATCCGT,0.186
25,AGACGAAG,-0.0901

row,Sequence,PBM E-score
1,GACGAAGC,-0.142
2,GCGAAAAC,-0.154
3,AGCATTGG,-0.12
4,ATATCCCG,0.306
5,CTCTCGGC,0.397
6,TCAGGGCA,-0.18
7,CTATCGGA,0.423
8,GGTCGGTA,0.223
9,ATATCCGC,0.389
10,AACCGATC,0.253
11,GCGGTTAA,0.17
12,CGGGTACC,0.312
13,ACGTGATA,-0.167
14,CCGCCAAG,-0.059
15,AATTCCGG,0.358
16,CTCCGCGC,0.168
17,AATGGAAA,0.0387
18,GCCGAGGC,0.436
19,ATTTCCGG,0.426
20,CAGGATTA,0.00923
21,AACCACAG,-0.177
22,AGACCGTG,-0.0481
23,CCTTCAAG,-0.097
24,GTGAGTTA,-0.211
25,TTCTACAA,-0.129

row,Sequence,PBM E-score
1,ACTCGGTA,0.322
2,ATTTATGG,-0.152
3,CTTGCCGA,0.396
4,TATCCGAA,0.493
5,CCGGGGTA,0.155
6,GCTTCGTA,-0.25
7,CTCGCCGC,0.0149
8,AGACAGCA,-0.0333
9,CAGAAGTC,-0.174
10,CGCCACGC,-0.108
11,ATACCCTG,-0.0928
12,CACCCGGG,0.323
13,CGTTCCGA,0.451
14,CTATCCGA,0.469
15,CCGGTCCC,0.282
16,TTCCCAAA,-0.234
17,ACCGGAAT,0.294
18,CTTTCGAA,-0.204
19,GATTCGGC,0.393
20,CCGACCCG,0.407
21,AGCTCGGA,0.454
22,ATGTCGGA,0.389
23,CGTCGGAC,0.269
24,CCCTGACC,0.0155
25,TATTCCAA,-0.113

row,Sequence,PBM E-score
1,ATCCGAAA,0.48
2,ATTTTCGC,-0.0335
3,TATCCCGA,0.398
4,TTCCGAAA,0.468
5,ATCCGGAG,0.385
6,ACGGATCG,0.315
7,CCGGGAAC,0.381
8,ATTGAGAA,-0.0694
9,AGACTATG,-0.17
10,CAATGTAA,0.112
11,CCGGTAGA,0.264
12,CCGAAGTA,0.418
13,CTTCTTTA,-0.0675
14,AGTCGTAT,-0.147
15,GTTCTATA,-0.173
16,CCTTGATA,-0.351
17,CTCGAGCA,-0.0413
18,AACCAAGC,-0.109
19,GATCGGAA,0.425
20,TAGCCTCA,-0.198
21,CTTTCGTA,-0.177
22,CGACCAAG,-0.184
23,CAGCTCGG,0.392
24,GCCCAGGA,-0.0894
25,CCCGGGTC,0.32

row,Sequence,PBM E-score
1,CAAATCCC,0.141
2,AATCTATC,-0.0505
3,AGCGGAAC,0.316
4,GCGAAGTA,-0.0361
5,GGACGGCC,-0.028
6,ATCATCCA,-0.121
7,CTACAGTA,-0.139
8,GACCTGGA,-0.196
9,AGACCCGC,0.174
10,CTCGGATC,0.481
11,CAGGATAG,-0.0723
12,GGCGGAAA,0.277
13,AGCAACTC,-0.0301
14,CTCGGACA,0.366
15,GCATATGC,-0.173
16,AAGTTCGA,0.0503
17,ACTCGGAC,0.327
18,CAAAATGC,-0.121
19,AATCCGAC,0.346
20,CCGAGTAA,0.345
21,CTCGGATA,0.49
22,CCGAAACA,0.364
23,ATGATCCA,-0.032
24,CCGGGGAC,0.157
25,CCAGCCGA,0.322

row,Sequence,PBM E-score
1,TCGCGGAA,0.315
2,TTGCGAAA,0.116
3,ACGTTCCT,-0.168
4,AAATCATT,-0.067
5,ACTAGAAC,0.0472
6,AGGATACA,-0.261
7,CAGAGCCG,0.237
8,ACTTGGTA,-0.265
9,CACCGCAA,0.0924
10,CGTCCGAA,0.336
11,CTCCGAGA,0.409
12,GGATCCCA,0.102
13,ATCGCCCG,0.152
14,TCCAAAAA,0.0234
15,CAACATCC,0.213
16,CGCCGAGA,0.361
17,ACGAGGCG,-0.0457
18,GGCGTTCA,-0.0303
19,CCGAGCCA,0.407
20,ATTCGGAA,0.456
21,GGGACCGA,0.265
22,ACGACGCG,-0.0636
23,GATCTTCC,0.285
24,TTGGCAAA,-0.183
25,CAGCTCCA,-0.265

row,Sequence,PBM E-score
1,ACATCCTG,-0.0816
2,ACAAGGCT,-0.138
3,GAGAAGAA,0.0753
4,ATGGTTTG,0.117
5,GGTTCGGA,0.442
6,GTCGAAAC,-0.0645
7,CCGAGGTC,0.424
8,CCGCAAGA,0.151
9,AGAGCAAC,-0.287
10,AATTCCGA,0.46
11,AAACCGAA,0.259
12,CATCGCCA,-0.0625
13,ATTAGCAC,0.00903
14,GGTTGGTA,1e-05
15,CTTCTTGC,-0.0322
16,GCACGGAC,0.13
17,GAATCTTA,-0.0785
18,GACGGATC,0.265
19,CATCCGGC,0.397
